From PubChem
PRMT1 FP inh = PRMT1 (human) inhibition, primary screen | recombinant PRMT1, activity-based probe fluorescence polarization | inhibition, % at 2.79 µM | 370,000 compounds, 1.3% hits | AID 652257;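 active = inhibition above about 21% made by adding two undisclosed values, limit read from the data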
Target sequence (Q99873 whole entry, looked up): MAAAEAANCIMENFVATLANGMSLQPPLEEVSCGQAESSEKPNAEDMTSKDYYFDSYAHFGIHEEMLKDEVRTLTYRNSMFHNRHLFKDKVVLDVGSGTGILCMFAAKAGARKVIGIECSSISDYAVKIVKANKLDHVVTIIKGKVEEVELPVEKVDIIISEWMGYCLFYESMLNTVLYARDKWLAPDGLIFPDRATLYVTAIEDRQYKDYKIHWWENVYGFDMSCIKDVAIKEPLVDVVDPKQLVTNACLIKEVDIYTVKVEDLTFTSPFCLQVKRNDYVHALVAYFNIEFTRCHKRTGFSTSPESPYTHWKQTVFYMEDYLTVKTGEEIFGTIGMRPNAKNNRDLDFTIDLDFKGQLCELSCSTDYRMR
PfG6PD inh = PfG6PD (Plasmodium falciparum) enzyme inhibition. PfGluPho enzyme, NADPH resazurin-diaphorase fluorescence. 350,000 compounds, 0.78% hits. inhibition, % at 20 µM;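 active = inhibition reaching at least a set limit at 20 µM in the primary screen, cut at about 59% in these data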;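 note: 0% = DMSO wells with substrate and 100% = DMSO wells lacking glucose-6-phosphate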
PfM18AAP inh = PfM18AAP enzyme inhibition | inhibition, % at 7.35 µM | recombinant PfM18AAP, H-Glu-NHMec fluorogenic cleavage | 290,000 compounds, 1.2% hits | AID 1822;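 active = inhibition above the campaign mean inhibition over all tested compounds plus 3 SD, cut at about 28% in these data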;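 note: 0% = plate median of test compound wells and 100% = 2 mM ZnCl2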
MBD2 DNA inh = MBD2-methylated oligo binding inhibition. Q9UBB5. TR-FRET, MBD2 binding to methylated oligonucleotide. inhibition, % at 4.4 µM. 370,000 compounds, 0.31% hits; in the data active = inhibition above about 13%
UHRF1 MBD2 ctr = UHRF1 methyl-DNA binding inhibition | inhibition, % at 4.4 µM | Q96T88 | 370,000 compounds, 0.75% hits | UHRF1 binding to methylated oligo, TR-FRET; in the data active = inhibition above about 21%;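 note: UHRF1 SRA domain binding a hemimethylated CpG hairpin DNA probe; 0% = median of test compound wells and 100% = reference inhibitor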
* hit, by the source's call; / = no result given; ! = not confirmed by another sample. Shown are actives, neighbours in structure and some others; about 3.3% of the full set was active somewhere.

SMILES	PRMT1 FP inh	PfG6PD inh	PfM18AAP inh	MBD2 DNA inh	UHRF1 MBD2 ctr
CC1(C)Cc2ccccc2/C(=C/C(=O)N2CCCCCC2)N1	22*	-4	0	-7	-5
N#C/C(=C/c1ccc(N2CCCCC2)o1)C(=O)Nc1ccc(Cl)cc1	-33	8	6	-3	54*
Cc1cccn2c(=O)c3cc(C(=O)NCC4CCCO4)n(C)c3nc12 (stereo not drawn)	/	/	-9	/	/
CC(C)[C@H](N)c1nnc2n1N=C(c1ccc(Cl)cc1)CS2	-2	-1	-3	2	-1
O=S(=O)(NCC(c1cccnc1)N1CCOCC1)c1ccc(Cl)cc1 (stereo not drawn)	-1	3	-3	-6	25*
O=C(COC(=O)c1cc([N+](=O)[O-])ccc1N1CCCC1)Nc1ccccc1OC(F)F	4	11	/	-5	0
Cc1ccc(S(=O)(=O)NC(CC(C)C)C(=O)N2CCC(C)CC2)cc1 (stereo not drawn)	-2	-5	3	0	-3
O=C(O)c1ccc(NC2=C/C(=N/S(=O)(=O)c3ccccc3)c3ccccc3C2=O)cc1	6	107*	0	-11	8
COc1cc(-c2cccc([C@H]3[C@@H]4C=CC[C@@H](C)[C@@H]4C(=O)N3Cc3ccccc3)c2)cc(OC)c1OC	7	30	/	6	46*
CCOc1ccc(CNC(=O)CCc2cn(C)c3ccccc23)cc1OC	5	-1	-6	3	59*
CCCC(=O)N/C(N)=N/c1nc(C)c2ccccc2n1	4	10	1	-1	34*
CCOCCCNC(=S)N1CCN(c2nc(-c3ccc(F)cc3)cs2)CC1	-3	8	-4	-5	-2
Cc1nc(N)sc1-c1csc(Nc2ccccn2)n1	23*	29	13	-5	-3
COC(=O)C[C@H]1CC[C@@H]2[C@@H](COc3ccc(NC(=O)C4CCCCC4)cc3C(=O)N2C)O1	-2	/	/	-3	0
CC(C)c1ccc(C(=O)N2CCN(c3cnn(C)c(=O)c3Cl)CC2)cc1	8	4	-5	-1	3
Cn1c(C(=O)N2CCCC(C(=O)NCCCSC3CCCCC3)C2)cc2sccc21 (stereo not drawn)	3	0	6	1	61*
O=C1CN=CN=CN1c1ccc(Cl)cc1Cl	0	-14	40*	4	-1
CS(=O)(=O)NN1C(=O)c2ccccc2NC1c1ccccc1O (stereo not drawn)	4	-15	4	5	0
COc1ccc(CCNC(=O)COC(=O)CSc2ccc(C(N)=O)cc2[N+](=O)[O-])cc1OC	22*	14	/	-8	-1
O=C(O)c1ccc2c3c(cccc13)C(=O)N(c1ccccc1)C2=O	0	1	-10	6	15
CC(=O)N1CCC2(CC1)C(C#N)=C(N)Oc1c2sc2nc(C)cc(C)c12	2	18	21	-2	7
O=C(Nc1ccccc1)C(=O)Nc1ccccn1	-1	3	10	-4	-1
CSc1nsc(/C=C/Nc2ccc(O)cc2C)c1C#N	53*	25	6	-2	-3
COC(=O)[C@]12C[C@H](CC(=O)N3CCCCC3)C(=O)N(Cc3ccc(Cl)cc3Cl)C1=C[C@H](C(C)(C)C)O[C@@H]2C	2	/	/	2	-2
CCOC(=O)CC[C@@]1(C(=O)OCC)C[C@@H](CC(=O)NCc2ccc(C)o2)C(=O)N2CCCC=C21	11	/	/	4	0
SMILES	PRMT1 FP inh	PfG6PD inh	PfM18AAP inh	MBD2 DNA inh	UHRF1 MBD2 ctr
CC(=O)Nc1ccc(SC[C@H](CC(C)C)N2CCN(CC(C)C)CCC2=O)cc1	23*	2	/	2	-1
COc1cccc2cc3c(nc12)C[C@@H]1CCCC(=O)N2CCC[C@@]12C3	-2	/	/	-7	-3
COc1cccc(-c2nnc(SCC(=O)Nc3ccc(OCc4ccccc4)cc3)n2Cc2ccco2)c1	-1	/	/	-2	-2
COc1cc(/C=C/c2ccc3cccc(O)c3n2)cc(OC)c1OC	0	-1	-7	-4	-5
Cc1ccc(SCC(=O)O/N=C(\N)c2cccnc2)cc1	/	17	-2	/	/
O=C(/C=C/c1ccc(Br)cc1)c1ccco1	5	19	29*	-7	-3
Cc1ccc(Cl)cc1N1CCN(S(=O)(=O)c2ccc3c(c2)NC(=O)C(C)C(=O)N3)CC1 (stereo not drawn)	-1	-11	-1	-2	96*
CC(=O)C1=C(C)N(Cc2ccc(Cl)cc2)C(=S)NC1c1cccc(Br)c1 (stereo not drawn)	-1	/	/	6	3
CCOC(=O)COc1ccccc1/C=C\[N+](=O)[O-]	/	33	32*	/	/
Cc1cccc(Nc2ncnc3onc(-c4cccc(Cl)c4)c23)c1C	-2	7	-6	-1	24*
CC1CCC2(CCC(=O)N2CCCOC(=O)Nc2cccc(C(F)(F)F)c2)CC1 (stereo not drawn)	-2	/	/	-3	1
Cc1ccc(S(=O)(=O)CCC(=O)NNC(=O)CN(C)S(=O)(=O)c2ccc(C)cc2)cc1	1	-6	/	6	2
NNc1nc2c(F)cccc2s1	7	12	30*	2	4
Cc1ccccc1N/C(SCc1ccc(Cl)cc1)=C(/C#N)C(=O)NCc1ccco1	3	15	-1	6	22*
CCCC[C@H](C(=O)N(CC)c1ccccc1)[C@@H](O)c1ccc(C(C)=O)cc1	1	/	/	-2	2
CCOC(=O)C1CCCN(C(=O)/C(=C/c2ccco2)NC(=O)c2ccccc2)C1 (stereo not drawn)	5	-9	30*	2	-3
CCOc1cc(C(=O)N2CCN=C2SC)cc(OCC)c1OCC	24*	-2	4	-5	1
CCC(=O)N(C)C[C@@H]1[C@H](c2ccc(C3=CCCCC3)cc2)[C@H](CO)N1C(=O)CC	0	/	/	0	1
CN1OC[C@@H]2CN[C@H](c3cccc(N4CCOCC4)c3)C[C@@H]21	1	5	/	0	1
CCC(Sc1nc(C)cc(C)n1)C(=O)NC1=NN=C(c2ccc(C)cc2)CS1 (stereo not drawn)	49*	10	15	5	-6
CCOc1ccccc1NC(=O)CSc1nnc(SCc2ccccc2)s1	-9	/	/	-2	0
Cc1cc2nc3c(=O)n(CCc4ccccc4)c(=O)[nH]c3nc2cc1N	109*	40	34*	-13	-33
Cc1cc(C)n2cc(CSc3nnc(SCc4cn5c(C)cc(C)nc5n4)s3)nc2n1	/	/	6	/	/
CC(=O)Nc1cc(-c2ccc(N3CCN(C)CC3)cc2)cn2c(-c3ccc(S(C)(=O)=O)cc3)cnc12	-1	/	/	2	25*
Fc1ccc(C2=Nn3c(Cc4ccccc4F)nnc3SC2)cc1	-1	7	5	-5	1
O=[N+]([O-])c1cc(Cl)c(O)c2ncccc12	-3	38	2	-22	-25
CC1OC2(C)OC(=N)C1(C#N)C(C#N)(C#N)C2c1ccccc1 (stereo not drawn)	25*	-3	-3	-5	5
